# IDE exosite inh = insulin-degrading enzyme (human) exo-site inhibition | purified IDE, FL-6b probe fluorescence polarization; stronger effect = lower value | P14735 | actives 6.3% (n = 17,000) | z-score at 20 µM;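 active = z-score of -3 or lower, meaning strong loss of probe binding signal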;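 note: His-tagged human IDE residues 42-1019 made in E. coli with 30 nM FL-6b probe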
# Target sequence (P14735 42-1019 limits assumed): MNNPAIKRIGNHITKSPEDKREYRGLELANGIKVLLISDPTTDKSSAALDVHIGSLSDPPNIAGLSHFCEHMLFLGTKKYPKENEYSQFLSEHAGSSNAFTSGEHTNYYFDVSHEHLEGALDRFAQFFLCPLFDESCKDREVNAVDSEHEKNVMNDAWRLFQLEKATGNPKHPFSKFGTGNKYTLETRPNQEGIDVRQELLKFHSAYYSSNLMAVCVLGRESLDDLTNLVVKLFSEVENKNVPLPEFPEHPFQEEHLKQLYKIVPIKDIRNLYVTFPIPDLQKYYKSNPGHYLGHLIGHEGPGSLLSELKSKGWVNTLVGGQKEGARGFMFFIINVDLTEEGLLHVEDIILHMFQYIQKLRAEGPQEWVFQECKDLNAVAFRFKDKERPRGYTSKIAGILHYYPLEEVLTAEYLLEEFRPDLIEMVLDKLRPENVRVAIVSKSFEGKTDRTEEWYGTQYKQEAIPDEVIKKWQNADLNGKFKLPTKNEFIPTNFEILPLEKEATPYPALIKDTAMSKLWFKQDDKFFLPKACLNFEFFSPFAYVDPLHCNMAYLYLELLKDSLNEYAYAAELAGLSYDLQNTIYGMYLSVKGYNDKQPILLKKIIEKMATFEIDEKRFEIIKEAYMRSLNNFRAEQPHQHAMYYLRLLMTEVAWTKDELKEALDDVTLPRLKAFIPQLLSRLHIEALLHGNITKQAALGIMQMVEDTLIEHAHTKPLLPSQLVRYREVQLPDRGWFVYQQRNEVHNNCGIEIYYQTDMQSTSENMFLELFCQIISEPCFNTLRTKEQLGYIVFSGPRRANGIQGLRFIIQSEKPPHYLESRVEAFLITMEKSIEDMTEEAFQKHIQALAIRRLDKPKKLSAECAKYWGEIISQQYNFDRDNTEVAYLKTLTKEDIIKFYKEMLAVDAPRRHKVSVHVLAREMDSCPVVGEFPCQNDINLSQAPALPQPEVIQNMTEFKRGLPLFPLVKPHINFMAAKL
# * hit, by the source's call. The sample as a whole holds a higher share of hits than the screen did.
SMILES,IDE exosite inh
O=C(Nc1ccc(F)cc1)N1CC(=O)N2[C@H](CO)[C@@H](c3ccc(-c4cccc(F)c4)cc3)[C@H]2C1,-1.25
CN(C)CC(=O)N1[C@H](CO)[C@@H](c2ccc(C#CC3CC3)cc2)[C@@H]1C#N,2.49
COc1ccc2c3c(n(C)c2c1)[C@@H](CO)N(C)CC31CN(C(=O)Nc2c(C)noc2C)C1,0.183
COCC(=O)N1CC2(C1)CN(C(=O)Nc1ccccc1F)[C@@H](CO)c1[nH]c3cc(OC)ccc3c12,-1.02
C[C@@H]1CN([C@@H](C)CO)C(=O)c2cc(NC(=O)C3CC3)ccc2O[C@@H]1CN(C)S(=O)(=O)c1ccccc1,0.107
COCC(=O)N1CCCCN2[C@H](CO)[C@H](c3ccc(C#Cc4cccnc4)cc3)[C@@H]2C1,-3.06*
CCCNC(=O)N1CC(=O)N2[C@H](CO)[C@H](c3ccc(C#Cc4ccccc4)cc3)[C@@H]2C1,-9.58*
N#C[C@@H]1[C@H](c2ccc(C#Cc3ccc(F)cc3)cc2)[C@@H](CO)N1C(=O)C1CC1,4.93
O=C(c1cccc(F)c1)N1CC(=O)N2[C@@H](CO)[C@H](c3ccc(-c4ccccc4)cc3)[C@@H]2C1,2.42
COc1ccccc1-c1ccc([C@H]2[C@@H](CO)N3CCCCN(C(=O)NC4CCCC4)C[C@H]23)cc1,-19.1*
O=C(C1CCCC1)N1CC(=O)N2[C@@H](CO)[C@H](c3ccc(-c4ccccc4F)cc3)[C@@H]2C1,-5.72*
Cc1ccccc1S(=O)(=O)N1C[C@H](O)COC[C@@H]2O[C@H](CC(=O)N3CCCCC3)CC[C@H]21,-0.374
COc1ccc(-c2ccc(C3[C@H]4CNC[C@@H]3N4Cc3cc(F)ccc3F)cc2)cc1 (stereo not given in full),1.64
Cc1cccc(-c2ccc(C3[C@@H]4CN(C(=O)Nc5ccc(F)cc5)C[C@H]3N4)cc2)c1 (stereo not given in full),-0.362
CCC(=O)N1CCCCN2[C@@H](CO)[C@@H](c3ccc(C#Cc4ccccc4)cc3)[C@@H]2C1,-7.74*
C[C@@H](NC(=O)C[C@@H]1CC[C@@H]2[C@H](COC[C@H](O)CN2Cc2ccc(C(F)(F)F)cc2)O1)c1ccccc1,-0.195
N#C[C@@H]1[C@H](c2ccc(C#CC3(O)CCCC3)cc2)[C@@H](CO)N1C(=O)C1CC1,2.24
O=C(C1CCC1)N1CC(=O)N2[C@H](CO)[C@@H](c3ccc(-c4cccnc4)cc3)[C@@H]2C1,-1.92
N#C[C@@H]1[C@H](c2ccc(C#Cc3ccccc3F)cc2)[C@H](CO)N1C(=O)C1CC1,-2.35
COCC(=O)N1CCCCN2[C@H](CO)[C@@H](c3ccc(-c4ccc(C)cc4)cc3)[C@@H]2C1,1.22
O=C(NC1CCCC1)N1CCCCN2[C@H](C1)[C@H](c1ccc(-c3ccncc3)cc1)[C@@H]2CO,2.87
C/C=C/c1ccc([C@@H]2[C@@H](CO)N3C(=O)CN(Cc4ccc(F)cc4)C[C@@H]23)cc1,-0.608
CC(=O)NC[C@@H]1[C@H](c2ccc(-c3cccnc3)cc2)[C@H](CO)N1C(=O)C1CC1,1.33
CN1CCCCN2[C@H](CO)[C@@H](c3ccc(/C=C/c4ccccc4)cc3)[C@H]2C1,-5.4*
O=C(C[C@@H]1CC[C@@H]2[C@H](COC[C@@H](O)CN2Cc2nccs2)O1)NCc1ccccc1Cl,-0.617
SMILES,IDE exosite inh
CCN(C[C@@H]1[C@H](c2ccccc2)[C@@H](CO)N1C(C)=O)C(=O)c1ccccn1,0.883
CN1C(=O)c2cc(NS(C)(=O)=O)ccc2OC[C@@H]2O[C@H](CC(=O)N3CCOCC3)CC[C@@H]21,-1.54
C[C@@H]1CCCCO[C@@H](CN(C)C(=O)Cc2ccccc2)[C@H](C)CN([C@@H](C)CO)C(=O)c2cc(NS(C)(=O)=O)ccc2O1,1.19
OC[C@@H]1[C@@H](c2ccc(C#Cc3ccccc3F)cc2)[C@H]2CN(Cc3cncnc3)CCCCN12,-1.6
N#C[C@H]1[C@@H](c2ccccc2C2=CCCC2)[C@@H](CO)N1C(=O)c1cccc(F)c1,0.121
O=C(NC[C@H]1N[C@@H](CO)[C@H]1c1ccc(-c2ccc(F)cc2)cc1)c1ccccn1,5.69
COc1ccc2c3c(n(C)c2c1)[C@H](CO)N(Cc1ccncc1)CC31CN(C(=O)Nc2cccc(F)c2)C1,0.683
C[C@H](CO)N1C[C@H](C)[C@@H](CN(C)C(=O)Cc2cccnc2)Oc2cc(C#Cc3ccccc3F)ccc2S1(=O)=O,-1.43
O=C(NC1CCCCC1)N1CC(=O)N2[C@H](CO)[C@@H](c3ccc(-c4cccc(F)c4)cc3)[C@@H]2C1,-13*
CO[C@@H]1CN(C)C(=O)c2ccc(N)cc2OC[C@@H](C)NC[C@H]1C,-0.547
C[C@@H]1CN([C@H](C)CO)C(=O)c2cc(NC(=O)C3CC3)ccc2O[C@H]1CN(C)S(=O)(=O)c1ccccc1,-3.54*
CCCNC(=O)NC[C@H]1[C@@H](c2ccc(C3=CCCCC3)cc2)[C@@H](CO)N1C(C)=O,2.31
O=C(Nc1cc(F)ccc1F)N[C@H]1CC[C@@H](CC(=O)N2CCc3ccccc3C2)O[C@@H]1CO,3.3
CCCC#Cc1ccc([C@H]2[C@H](CO)N3C(=O)CN(C(=O)NC4CCCC4)C[C@@H]23)cc1,-2.97
CCC(=O)N1CCCCN2[C@H](CO)[C@H](c3ccc(-c4ccc(F)cc4)cc3)[C@H]2C1,3.33
O=C(c1ccc(F)cc1)N1CC(=O)N2[C@H](CO)[C@H](c3ccc(/C=C/c4ccccc4)cc3)[C@@H]2C1,1.23
COCC(=O)NC[C@H]1N[C@H](CO)[C@@H]1c1ccc(-c2ccccc2)cc1,-0.596
CCC(=O)N1CCCCN2[C@H](CO)[C@@H](c3ccc(C#CCOC)cc3)[C@@H]2C1,2.35
CN(C)C(=O)c1ccc(-c2ccc(C3[C@@H]4CN(C(=O)C5CC5)C[C@H]3N4)cc2)cc1 (stereo not given in full),1.38
O=C(c1cccc(F)c1)N1CC(=O)N2[C@H](CO)[C@H](c3ccc(-c4ccccc4)cc3)[C@@H]2C1,3.43
O=C(NC1CCCC1)N1CC(=O)N2[C@H](CO)[C@@H](c3ccc(-c4cccnc4)cc3)[C@@H]2C1,-12.2*
O=C(C[C@@H]1CC[C@@H]2[C@H](COC[C@H](O)CN2Cc2nccs2)O1)NCc1ccccc1Cl,-0.593
C/C=C/c1ccc([C@H]2[C@@H](CO)N3CCCCN(C(=O)Nc4ccccc4F)C[C@@H]23)cc1,-0.836
CN(C)C(=O)c1ccc(-c2ccc([C@@H]3[C@@H](CO)N4CCCCN(Cc5ccncc5)C[C@@H]34)cc2)cc1,2.6
Cn1cnc(S(=O)(=O)N2CCCCN3[C@@H](CO)[C@@H](c4ccc(-c5cccc(F)c5)cc4)[C@@H]3C2)c1,-4.6*
SMILES,IDE exosite inh
O=C1CN(S(=O)(=O)c2cccc(F)c2)C[C@@H]2[C@@H](c3ccc(-c4ccc(F)cc4)cc3)[C@@H](CO)N12,2.53
N#C[C@@H]1N[C@@H](CO)[C@@H]1c1ccc(-c2ccccc2F)cc1,1.99
C[C@@H](O)C#Cc1ccc([C@@H]2[C@H](CO)N3CCCCN(S(=O)(=O)Cc4ccccc4)C[C@@H]23)cc1,5.31
C/C=C/c1ccccc1[C@H]1[C@@H](CO)N(C(=O)Nc2ccccc2)[C@H]1C#N,3.72
Cc1ccccc1S(=O)(=O)N1CC(=O)N2[C@H](CO)[C@@H](c3ccc(C#CC4CC4)cc3)[C@@H]2C1,0.434
OC[C@@H]1[C@@H](c2ccc(-c3cccc(F)c3)cc2)[C@@H]2CN(Cc3cncnc3)CCCCN12,0.632
COc1cccc(C#Cc2ccc([C@H]3[C@H](CO)N4C(=O)CN(C(=O)Cc5ccccc5)C[C@@H]34)cc2)c1,-0.112
N#Cc1ccc(-c2cccc(-c3nc(C(=O)O)cc4c3[C@@H](CCO)N(CC3CCOCC3)C4)c2)cc1,-1.03
COc1ccc(NC(=O)Nc2cccc3c2O[C@H](CN(C)Cc2ccc(C(=O)O)cc2)[C@H](C)CN([C@@H](C)CO)C3=O)cc1,-0.06

# Source: PubChem BioAssay (Broad Institute)
